Data on 15 compounds can be found in PubChem BioAssay AID602252 (Broad Institute, 2012).

In all, about 300,000 compounds went through this assay and about 2,700 (0.9%) were called active. The list comes from a sample in which actives are over-represented; it also holds similar structures and randomly drawn compounds. A number with no mark means an inactive call.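 Rule for the calls: active = mean inhibition of at least 30% with at least half of replicates also reaching 30%; inconclusive = no clear call, values can overlap the other calls; inactive = the rest.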

This assay deals with Golgi-associated PDZ and coiled-coil motif-containing protein (Homo sapiens) (UniProt Q9HD26). Put plainly: blockade of CAL PDZ-reporter peptide interaction – biochemical, fluorescence polarization, untagged CAL PDZ, HTS, primary screen (AID 602252).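 Note: 0% = DMSO neutral control and 100% = excess unlabeled competitor peptide PRC23.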 The conditions noted are these: purified CAL PDZ, TMR-peptide fluorescence polarization, 1 h; at 24.9 µM; stronger effect = higher value.
The inhibition is the relative decrease from the control value, in per cent. Regarding `Cc1ccc(-n2c(C)cc(/C=C3\C(=O)NC(=O)N(C)C3=O)c2C)cc1C`, the inhibition was 0.186%.
Then `CCOC(=O)C1(c2ccccc2)CCN(CC(O)c2ccc(NC(C)=O)cc2)CC1` (stereo not given), with -0.121%; and `Cc1cc(C=C2C(=O)NC(=O)NC2=O)c(C)n1-c1ccncc1`, with 49.2% (active); and `CCOC(=O)CC(SP1(=S)OCC2(CCCCO2)C(C2CCCCO2)O1)C(=O)OCC` (stereo not given), with 0.015%.
Then `CC=C(C)C(=O)OC1CCN2CC=C(COC(=O)C(O)(C(C)OC)C(C)(C)O)C12` (stereo not given), with -2.7%.
Then `Cc1ccc(-n2c(O)c(C=NCC3CCCO3)c(=O)[nH]c2=O)c(C)c1` (stereo not given), with 62.7% (active); and `CC(=NCC1CCCO1)c1c(O)n(-c2ccccc2)c(=O)[nH]c1=O` (stereo not given), with -0.888%; and `O=C(c1ccccc1)C(O)(CN1CCCCC1)c1ccccc1` (stereo not given), with -5.06%.
For `CC(=O)OC1C2(CC3N4C(=O)C5(CO)SSC4(CC31O)C(=O)N5C)OC(C)C(C)(C)C2=O` (stereo not given), the inhibition is 1.68%.
As to `CC12CCC(O)CC1CCC1C2CCC2(C)C(C(=O)CC(O)C(F)(F)F)CCC12` (stereo not given), the inhibition is -6.37%.
Then `COc1ccccc1-n1c(O)c(C=NC2CC2)c(=O)[nH]c1=O`, with -5.85%; and `CC1C(=O)OC2CCN3CC=C(COC(=O)C(C)(O)C1(C)O)C23` (stereo not given), with 56.3% (active).
Then `Cc1ccnc(-n2c(C)cc(/C=C3\C(=O)NC(=S)N(C)C3=O)c2C)c1`, with -1.9%; and `COC1C(O)C(C)OC(OC2CCC3(C=O)C(CCC4C3CCC3(C)C(C5=CC(=O)OC5)CCC43O)C2)C1O` (stereo not given), with -0.006%.
As for `CCC(C)(O)C(=O)OC1C(=O)OC2CC3C(C)=CC(=O)C(O)C3(C)C3C4(O)OCC23C1C(C)C4O` (stereo not given), the inhibition is -3%.
